Test results as given in PubChem BioAssay AID686979 (National Center for Advancing Translational Sciences (NCATS), 2013).
Among all 420,000 compounds or so, about 50,000 (12%) were called active. About 26% were inconclusive and are not listed. The full list was thinned out, with actives kept by preference. Values without a mark were called inactive. Calls follow the shape of the dose curve; as a rule, active = well fitted inhibition curve with a large enough effect; inconclusive = small, poorly fitted or top-dose-only effect; inactive = flat fitted curve, though single readings scatter.

test: qHTS for Inhibitors of human tyrosyl-DNA phosphodiesterase 1 (TDP1): qHTS in cells in presence of CPT; details: chicken DT40 Tdp1-/-;hTDP1 cells + 20 nM CPT, ATP luminescence, 48 h; series mostly up to 46.2 µM; activity change, negative = growth inhibition: at the top concentration; also: nearly all actives have a fitted effect of over 55% in size
Excerpt: Human tyrosyl-DNA phosphodiesterase 1 (TDP1) is a novel repair gene, and we propose to use it as a new target for anticancer drug development. TDP1 is not an essential protein, but under treatment with topoisomerase I poison (camptothecin: CPT), TDP1 works as a critical factor for cell survival. To directly identify novel TDP1 inhibitors active in a cellular environment, we have knocked-out the Tdp1 gene in chicken DT40 cells (Tdp1-/-) and generated a complemented counterpart cells that contains a stable transfection of the human TDP1 gene (Tdp1-/-;hTDP1 cells). For the primary screen, Tdp1-/-;hTDP1 cells will be exposed to small molecules in the presence or absence of CPT, and their growth kinetics will be evaluated after 48 hours by measuring ATP activity. […] The hit compounds will then be evaluated in the presence or absence of CPT using Tdp1-/- cells. […] In tertiary assays, biochemical gel-based assays will be used to assess whether the hit compounds specifically target TDP1. To this end, we have screened this cell line against the MLSMR in two primary screens. In one screen we add CPT and in the other we screen in the absence of CPT; this AID represents the screen where CPT was present. NIH Chemical Genomics Center [NCGC] NIH Molecular Libraries Probe Centers Network [MLPCN] MLPCN Grant: MH095538 Assay Submitter (PI): Yves Pommier, NCI
DT40-hTDP1 cells with 20 nM Camptothecin (add 20 microL of 1 mM CPT stock in 1 L of cell culture medium) were dispensed at 400 cells/5microL/well in tissue culture treated 1536-well white wall/solid bottom assay plates (Greiner Bio-One North America, NC, U.S.A.) using a Multidrop Combi 8 channel dispenser (Thermo Fisher, Waltham, MA, USA). 23 nL compounds and controls were transferred using the pin tool (Kalypsys, San Diego, CA, USA) to the assay plates. The assay plates were then incubated at 37 masculineC for a minimum 48 hr. Three microL of Cell Titer Glo solution was added to the plates and incubated at RT in dark for 30 min. Luminescence was read using ViewLux (Perkin Elmer) with 1 sec exposure slow speed, high gain and 2x binning.
% is scaled to controls: 0 for no effect and ±100 for the full control effect; potency is read from the fitted curve at half-maximal effect.

SMILES	activity change, negative = growth inhibition	Potency
CCOc1ccc(OCC(=O)Nc2c3c(nn2C(C)(C)C)CS(=O)(=O)C3)cc1	1.51%	–
Nc1cc(N)nc(SCc2ccc(Cl)cc2)n1	7.24%	–
CCCc1nc(-c2cc3cc(C)ccc3[nH]c2=O)no1	-11.1%	–
Cc1ccc(S(=O)(=O)N(C)C)cc1NC(=O)c1ccccc1Br	9.43%	–
COc1cc(N)c(Cl)cc1C(=O)OCC(=O)c1ccc2c(c1)NC(=O)CO2	-24.7%	–
Cc1cc(C(F)(F)F)nc(SCC(=O)Nc2nccs2)n1	-8.46%	–
COc1cccc(Cn2c(=O)cnc3cncnc32)c1	–	1.46 µM (active)
CN(C)CCOc1cccc(Br)c1	3.6%	–
CC1C(=O)N(Cc2ccccc2)c2ccccc2N1C(=O)c1ccccc1 (stereo unspecified)	–	23.1 µM (active)
CCC(C(=O)NC(C)(C)C)n1c(-c2ccccc2)nc2ccccc21 (stereo unspecified)	–	20.6 µM (active)
C/C(=N\NC(=O)COc1c(C)cccc1C)c1cccs1	-4.87%	–
C=CCn1c(SCC(N)=O)nnc1-c1cc2c(s1)CCC(CC)C2 (stereo unspecified)	-13.6%	–
CC1(C)Cc2c(sc3nc4n(c(=N)c23)CCCCC4)CO1	-7.87%	–
CN1OC[C@@H]2CN(S(=O)(=O)c3cccc(C(F)(F)F)c3)[C@H](c3ccc(-c4cc5ccccc5o4)cc3)C[C@@H]21	-28.6%	–
NC(=O)c1cc2ccccc2o/c1=N/NC(=O)c1cccc(F)c1	-23.1%	–
O=C(NCc1ccncc1)c1ccc(NS(=O)(=O)c2cccc([N+](=O)[O-])c2)cc1	-13%	–
CC(=O)c1cccc(NC(=S)N2CCN(S(C)(=O)=O)CC2)c1	2.39%	–
COc1ccc(Cn2c(-c3ccc(Cl)cc3)c[n+]3ccccc23)cc1	–	1.84 µM (active)
CCOc1nc(-c2ccc(OC)cc2)ccc1-c1noc(-c2cc(OC)c(OC)c(OC)c2)n1	–	5.17 µM (active)
CCCN=C1N(C)C[C@@H]2[C@@H]3C(=O)N(Cc4ccccc4)C(=O)[C@@H]3[C@](C)(C(=O)OC)N12	17.2%	–
O=C(Cc1cccc2ccccc12)NCCC1=CCCCC1	-28.8%	–
COc1cccc(CNC(=O)[C@@H]2CCCN2C(=O)[C@@H]2CCCN2C(=O)c2ccccc2)c1	-27.4%	–
CC(=O)c1ccc(NC(=O)Cn2c(=O)oc3ccccc32)cc1	-7.78%	–
COc1cccc(-c2nc(CS(=O)(=O)CC(=O)N3CCN(c4cc(C)ccc4C)CC3)c(C)o2)c1	–	3.26 µM (active)

SMILES	activity change, negative = growth inhibition	Potency
N#Cc1ccc(OCC(=O)Nc2nc(-c3ccccn3)cs2)cc1	–	1.64 µM (active)
N#C/C(=C\c1cccc(F)c1)c1nc(-c2cc3c(ccc4ccccc43)oc2=O)cs1	-15%	–
O=C1CCN(C(=S)NCCc2ccccc2)CC1	0.277%	–
CNC[C@H]1OCc2cnnn2CCCC(=O)N([C@H](C)CO)C[C@@H]1C	6.39%	–
CCN(c1ccccc1)S(=O)(=O)c1cccc(C(=O)NCc2ccccc2CN2CCOCC2)c1	–	20.6 µM (active)
CC(NC(=O)COC(=O)CCC(=O)c1ccc(Cl)cc1)c1ccccc1 (stereo unspecified)	-8.03%	–
Cc1c(CN2CCC(C)CC2)c(=O)n(-c2ccccc2)n1C	-3.32%	–
O=C(C1CC1)N1CCc2cc(Br)cc(S(=O)(=O)N3CCN(c4ccccc4F)CC3)c21	-21%	–
Cc1ccc(CSc2ccc(S(=O)(=O)N3CCCCC3)cn2)cc1	-0.899%	–
Cc1ccc(NS(=O)(=O)c2ccc(C(=O)NCCCN3CCOCC3)cc2)cc1	-19.6%	–
Cc1cc(C)cc(NC(=O)CCCc2nc(-c3ccccc3Cl)no2)c1	-7.11%	–
CCOC(=O)N1CCN(S(=O)(=O)N2CCCC(C(=O)NCCCN3CCC(C)CC3)C2)CC1 (stereo unspecified)	2.67%	–
O=C(COC(=O)/C=C/c1cn(-c2ccccc2)nc1-c1cccnc1)Nc1ccc(Cl)cc1Cl	–	9.2 µM (active)
Cc1c(C(=O)NCC2CCCN(C)C2)cnn1-c1nccc(-c2ccco2)n1 (stereo unspecified)	-5.64%	–
O=C(CNC(=O)c1cccnc1)N/N=C/c1cccnc1	10.3%	–
CCOc1ccc(C2/C(=C(/O)c3ccc4c(c3)CC(C)O4)C(=O)C(=O)N2CCCn2ccnc2)cc1 (stereo unspecified)	-13.3%	–
COCCOC(=O)c1c(C)oc2cc(Br)c(OCC(N)=O)cc12	-20.2%	–
CC(=O)c1c(C)oc2ccc(NS(=O)(=O)c3ccccc3)cc12	-27%	–
O=C(C[C@H]1CC[C@@H](NC(=O)c2ccncc2)[C@@H](CO)O1)NCC1CC1	17.7%	–
O=C(CSc1ncccn1)N1CCCC1	-6.15%	–
CN1C(=O)C2(OCCCO2)c2cc(Cl)ccc21	9.13%	–
COc1cc(OC)c(S(=O)(=O)Nc2ccccc2C(=O)O)cc1S(=O)(=O)Nc1ccccc1C(=O)O	9.05%	–
CCNC(=O)CCc1nc(-c2ccc(C)cc2)no1	2.65%	–
OCC1CCCN(c2nc3cc4c(cc3cc2CNCc2cccs2)OCO4)C1 (stereo unspecified)	3.65% [at 9.04 µM]	–

SMILES	activity change, negative = growth inhibition	Potency
Cc1cc(C)c(-c2csc(NC(=O)CCCc3nc4ccccc4c(=O)[nH]3)n2)c(C)c1	–	18.4 µM (active)
C[C@H](CO)N1C[C@H](C)[C@@H](CN(C)C(=O)NC2CCCCC2)Oc2ccc(NC(=O)c3ccncc3)cc2C1=O	–	inactive
Cc1[nH]n(-c2ccccc2)c(=O)c1N=Nc1ccccc1C(=O)N1CCCCC1	-4.43%	–
CCOC(=O)N1CCN(C(=O)c2cc3c(-c4ccc(Cl)cc4)nn(C)c3s2)CC1	–	16.4 µM (active)
COc1ccccc1CNC(=O)CNC(=O)c1cn(-c2ccccc2OC)c(=O)c2ccccc12	3.6%	–
O=C(Nc1ccc(F)cc1)N1CCCC(c2nc3c(nnn3Cc3ccccc3Cl)c(=O)[nH]2)C1 (stereo unspecified)	–	20.6 µM (active)
CO[C@H]1[C@H](NC(=O)C(C)C)c2ccccc2C12CCN(Cc1cnc(N(C)C)s1)CC2	1.26% [at 9.04 µM]	–
CC(=O)Nc1ccc(NC(=O)COc2ccc(S(=O)(=O)NC(C)c3ccccc3)cc2)cc1 (stereo unspecified)	-5.71%	–
O=C(COc1ccccc1F)NC1CC1	-4.51%	–
CCCCN1C(=O)c2ccc(C(=O)Nc3ccc(S(=O)(=O)N(C)C)cc3)cc2C1=O	-24.7%	–
C/C(CC(=O)Nc1cccc(F)c1)=N\NC(=O)C(=O)NC1CCCCC1	-14.6%	–
CSc1ncc(Cl)c(C(=O)Nc2cc(C)ccc2C)n1	-2.22%	–
O=C(Cc1cc(=O)[nH][nH]1)N/N=C/c1ccccc1[N+](=O)[O-]	-0.646%	–
Nc1nnc(SCC(=O)Nc2ccc3nc(SCC(=O)Nc4ccccc4)sc3c2)s1	–	13 µM (active)
CC1(C)NC(=O)N(CC(=O)N2CCN(S(=O)(=O)c3ccccc3F)CC2)C1=O	-0.0907%	–
C[C@H]1NS(=O)(=O)c2cc(Cl)ccc2O[C@@H]1c1ccccc1	-16.9%	–
NC(=O)COc1ccc2c3c(c(=O)oc2c1)CCCCC3	-25.1%	–
Clc1ccccc1CSc1nncn2c1cc1occc12	-7.58%	–
O=C(CCc1nnc2ccc(NCCCN3CCCC3=O)nn12)NCc1ccccc1Cl	1.12%	–
COCCn1c(=O)[nH]c(=O)c2cc(C(=O)c3cc(OC)ccc3O)cnc21	-23.3%	–
CCc1cccc(NC(=O)COC(=O)c2cc(=O)c3ccccc3o2)c1	5.89%	–
Cc1noc(C)c1NC(=O)Nc1cccc2c1O[C@H](CN(C)S(=O)(=O)c1c(C)noc1C)[C@@H](C)CN([C@H](C)CO)C2=O	13.3%	–
COc1ccc(-c2noc(CSc3nc4ccc(C)cc4[nH]3)n2)cc1	–	20.6 µM (active)
